As usually defined, the AC50 is the concentration giving half of the maximal activity seen.

Active and inactive are the calls of the source. Rule for the calls: active = hit-call score of the fitted dose curve at least 0.9, where 1 is the maximum; inactive = score below 0.9.

This is an account of results in PubChem BioAssay (EPA / NIEHS).

Read-out in the assay: Urokinase-type plasminogen activator receptor (uPAR), PLAUR (gene 5329)
Description: BSK_4H_uPAR: BioMAP Diversity Plus: 4H Assay for Urokinase-type plasminogen activator receptor (uPAR) Biomarker Activity (AID 2283030). Conditions: primary human endothelial cells (HUVEC); actives raise or lower the signal. As to the method:
BSK_4H is a cell-based, multiplexed-readout assay that uses umbilical vein endothelium, a human vascular primary cell, with measurements taken at 24 hours after chemical dosing in a 96-well plate.BSK_4HAR is an assay component measured in the BSK_4H assay. It measures uPAR antibody related to regulation of gene expression using ELISA technology.Data from the assay component BSK_4HAR was analyzed into 1 assay endpoint. This assay endpoint, BSK_4HAR, was analyzed with bidirectional fitting relative to DMSO as the negative control and baseline of activity. Using a type of binding reporter, gain or loss-of-signal activity can be used to understand changes in the signaling as they relate to the gene PLAUR. Furthermore, this assay endpoint can be referred to as a primary readout, because this assay has produced multiple assay endpoints where this one serves a signaling function. To generalize the intended target to other relatable targets, this assay endpoint is annotated to the cytokine intended target family, where the subfamily is plasmogen activator.
The levels of cell surface (or secreted, indicated by the prefix "s") biomarker endpoints were measured by ELISA. Overt cytotoxicity to cells in confluent adherent cultures (all systems other than the BT system) was assessed by measuring total protein levels using sulforhodamine B (SRB) staining in parallel cultures at the time of biomarker measurements, indicated as SRB endpoints. For proliferation assays for adherent cell types, individual cell types are cultured at sub-confluence and relative cell numbers quantified by SRB staining at time points optimized for each system (48 h: 3C and CASM3C systems; 72 h: BT and HDF3CGF systems; 96 h: SAg system). SRB was performed by staining cells with 0.1% SRB after fixation with 10% TCA and reading wells at 560 nm.Viability and proliferation of PBMC (T cells) was quantified by Alamar Blue reduction for the SAg and BT systems. For PBMC viability (referred to as PBMC Cytotoxicity within the assay endpoint names), cells were plated (75,000/well in a 96-well plate) and then chemical samples added for 1 h before addition of activators, SEB and TSST-1 (20 ng/mL final concentration each). Cells were incubated for 90 h. Then, Alamar Blue (20 uL/well) (Invitrogen, Cat DAL1100) was added for 6 h, and the plates were read with a fluorescence microplate reader at 546/580 nm (excitation/emission). For PBMC proliferation, cells were plated and activated as above but incubated for only 16 h prior to addition of Alamar Blue. Plates were read after 6 h.
For `CCOP(=S)(Oc1cnc(C(C)(C)C)nc1)OC(C)C` (stereo not given), the result was inactive.
On to `CC(Oc1cccc(Cl)c1)C(=O)O` (stereo not given), for which the result was inactive.
The same measure, in the same setting: then `CCOP(=O)(OCC)Oc1cc(C)nc(C(C)C)n1`, with “inactive”; and `CC(COc1ccc(Oc2ccccc2)cc1)Oc1ccccn1` (stereo not given), with “inactive”.
Still for that read-out and setting: then `CN1COCN(Cc2cnc(Cl)s2)C1=N[N+](=O)[O-]`, with “inactive”.
Same read-out and setting: then `S=C1NCCN1`, with “inactive”; and `CNC(=O)ON=C(C)SC`, with “inactive”; and `CNC(=O)ON=C(SC)C(=O)N(C)C`, with “inactive”.
With `C#CCC1=C(C)C(OC(=O)C2C(C=C(C)C)C2(C)C)CC1=O` (stereo not given), the result was inactive.
On the same count and under the same terms, the result for `CNc1cnn(-c2cccc(C(F)(F)F)c2)c(=O)c1Cl` reads “inactive”; that for `COP(=O)(NC(C)=O)SC` (stereo not given), “inactive”; that for `CCc1cccc(C)c1N(C(=O)CCl)C(C)COC` (stereo not given), “inactive”.
The same measure, in the same setting: the result for `CCCOc1nn(C(=O)NS(=O)(=O)c2ccccc2C(=O)OC)c(=O)n1C` reads “inactive”; that for `CCOP(=S)(OCC)Oc1ccc2c(C)c(Cl)c(=O)oc2c1`, “inactive”; that for `C#CC(C)(C)NC(=O)c1cc(Cl)cc(Cl)c1`, “inactive”.
`COP(=O)(OC)SCn1c(=O)oc2cc(Cl)cnc21`: the result was inactive.
Same read-out and setting: the result for `CN(C)NC(=O)CCC(=O)O` reads “inactive”.
For `N#CSCSC#N`, the AC50 was 5.82 µM (active).
For the compound `CCNc1nc(Cl)nc(NC(C)(C)C#N)n1`, the outcome was inactive.
As for `FC(F)C(F)(F)OCC(Cn1cncn1)c1ccc(Cl)cc1Cl` (stereo not given), the AC50 was 31.7 µM (active).
As for `CC1=NNC(=O)N(/N=C/c2cccnc2)C1`, the result was inactive.
On the same count and under the same terms, the result for `CSC1=N[C@@](C)(c2ccccc2)C(=O)N1Nc1ccccc1` reads “inactive”.
In the case of `CC(C1CC1)C(O)(Cn1cncn1)c1ccc(Cl)cc1` (stereo not given), the outcome was inactive.
In the case of `O=C(O)c1cc(Oc2ccc(C(F)(F)F)cc2Cl)ccc1[N+](=O)[O-]`, the result was inactive.
For the compound `CCCCOC(=O)[C@@H](C)Oc1ccc(Oc2ccc(C#N)cc2F)cc1`, the outcome was inactive.
On the same count and under the same terms, then `CCOC(=O)COc1cc(-c2nn(C)c(OC(F)F)c2Cl)c(F)cc1Cl`, with “inactive”; and `COc1cc(OC)nc(Sc2cccc(Cl)c2C(=O)O)n1`, with “inactive”.
In the case of `CC(C)N(C(=O)SCC(Cl)=C(Cl)Cl)C(C)C`, the concentration at half-maximal activity (AC50) is 31.4 µM (active).
`C[N+]1(C)CCCCC1`: the outcome was inactive.
For the compound `CN(C)C(=O)Nc1cccc(C(F)(F)F)c1`, the outcome was inactive.
Take `CCOP(=O)(NC(C)C)Oc1ccc(SC)c(C)c1` (stereo not given): the result was inactive.
Regarding `C=C(C)[C@H]1Cc2c(ccc3c2O[C@@H]2COc4cc(OC)c(OC)cc4[C@@H]2C3=O)O1`, the AC50 is 4.41 µM (active).
As to `CCOP(=O)(SC(C)CC)N1CCSC1=O` (stereo not given), the result was inactive.
As for `CCCOCC(=Nc1ccc(Cl)cc1C(F)(F)F)n1ccnc1`, the AC50 was 36.7 µM (active).
Take `CCCCN(CC)c1c([N+](=O)[O-])cc(C(F)(F)F)cc1[N+](=O)[O-]`: the outcome was inactive.
The same measure, in the same setting: then `CNC(=O)Oc1cccc2c1OC(C)(C)O2`, with “inactive”.
`COc1cccc(C(=O)NN(C(=O)c2cc(C)cc(C)c2)C(C)(C)C)c1C`: the outcome was inactive.
For the compound `CC1(C(=O)Nc2ccc(O)c(Cl)c2Cl)CCCCC1`, the outcome was inactive.
For the compound `CCC(=O)Nc1ccc(Cl)c(Cl)c1`, the result was inactive.
The same measure, in the same setting: the result for `CCC(=NOC/C=C/Cl)C1=C(O)CC(C2CCOCC2)CC1=O` (stereo not given) reads “inactive”.
